Laboratory results: PubChem BioAssay (Tox21)
Inconclusive results are not listed. Activity calls are given as the source filed them. Unless noted, calls follow the shape of the dose curve; as a rule, active = well fitted curve in the direction sought with a large enough effect in the repeat runs; inconclusive = weak or mixed curves; inactive = no such curve, though single readings can be large; an effect the other way counts as inactive or inconclusive.

How the values were obtained:
[1] = qHTS assay to identify small molecule antagonists of the estrogen related receptor (ERR) signaling pathway from Tox21 library - cell viability counter screen (AID 1224834); also: nearly all actives have a fitted effect of over 30% in size
Outline: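 Counter screen run in ERR cells (2,000 cells/well): cells pre-incubated 6 h, then treated with compounds for 17.5 h at 37 C. Fluorescence was read 30 min after CellTiter-Fluor addition.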

[2] = biological target: Luciferin 4-monooxygenase (Photinus pyralis) (UniProt P08659); test: qHTS assay to identify small molecule inhibitors of firefly luciferase (AID 1224835); also: nearly all actives have a fitted effect of over 25% in size
Chain of Luciferin 4-monooxygenase (Photinus pyralis) (P08659 whole entry, looked up): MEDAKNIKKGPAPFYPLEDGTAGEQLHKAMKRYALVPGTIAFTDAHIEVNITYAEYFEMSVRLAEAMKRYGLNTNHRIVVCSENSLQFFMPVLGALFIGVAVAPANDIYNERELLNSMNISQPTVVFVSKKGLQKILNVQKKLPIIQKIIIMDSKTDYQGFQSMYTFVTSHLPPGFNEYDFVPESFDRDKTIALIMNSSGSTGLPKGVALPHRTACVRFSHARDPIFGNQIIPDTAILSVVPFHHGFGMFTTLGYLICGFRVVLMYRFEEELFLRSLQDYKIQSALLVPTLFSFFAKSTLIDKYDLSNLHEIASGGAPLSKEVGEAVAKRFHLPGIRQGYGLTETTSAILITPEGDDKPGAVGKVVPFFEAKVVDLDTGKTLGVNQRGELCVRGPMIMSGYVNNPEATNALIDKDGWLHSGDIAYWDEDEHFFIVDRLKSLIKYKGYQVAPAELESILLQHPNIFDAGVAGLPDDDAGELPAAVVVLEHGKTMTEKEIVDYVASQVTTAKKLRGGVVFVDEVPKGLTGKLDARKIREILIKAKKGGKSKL
Outline: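 Biochemical qHTS: compounds run as interplate titrations against purified firefly enzyme, with D-luciferin and ATP each at its KM concentration. Light output recorded by CCD imaging.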

[3] = qHTS assay to identify small molecule agonists of the constitutive androstane receptor (CAR) signaling pathway - cell viability counter screen (AID 1224836); also: nearly all actives have a fitted effect of over 45% in size
Outline: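 23 h treatment, 37 C, 5% CO2. Cell line: HepG2 stably expressing hCAR with a CYP2B6-2.2kb construct. Co-treatment: PK11195, 0.75 uM final. Read-out: CellTiter-Fluor fluorescence intensity.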

[4] = qHTS assay to identify small molecule antagonists of the constitutive androstane receptor (CAR) signaling pathway - cell viability counter screen (AID 1224837); also: nearly all actives have a fitted effect of over 45% in size
Outline: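 CITCO at 50 nM final was added alongside compounds (15 concentrations) to double-stable hCAR/CYP2B6-2.2kb HepG2 cells. Following 23 hr at 37 C, cell viability was quantified by CellTiter-Fluor fluorescence intensity.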

[5] = biological target: Nuclear receptor subfamily 1 group I member 3 (Homo sapiens) (UniProt Q14994); test: qHTS assay to identify small molecule agonists of the constitutive androstane receptor (CAR) signaling pathway (AID 1224839); also: nearly all actives have a fitted effect of over 15% in size
Chain of Nuclear receptor subfamily 1 group I member 3 (Homo sapiens) (Q14994 whole entry, looked up): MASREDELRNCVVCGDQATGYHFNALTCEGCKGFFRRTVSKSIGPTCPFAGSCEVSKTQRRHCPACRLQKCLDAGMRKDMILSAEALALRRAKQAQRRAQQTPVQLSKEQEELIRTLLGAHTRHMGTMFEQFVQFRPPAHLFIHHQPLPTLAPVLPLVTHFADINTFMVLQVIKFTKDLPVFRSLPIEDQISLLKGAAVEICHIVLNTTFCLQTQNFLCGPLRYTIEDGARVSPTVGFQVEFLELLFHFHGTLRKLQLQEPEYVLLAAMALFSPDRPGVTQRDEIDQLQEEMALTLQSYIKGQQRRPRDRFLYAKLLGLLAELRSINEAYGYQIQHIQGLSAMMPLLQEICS
Outline: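 Compounds tested at 15 concentrations on HepG2 cells stably harbouring hCAR and CYP2B6-2.2kb reporter constructs, co-treated with PK11195 (0.75 uM final), 24 h at 37 C; luminescent reporter signal quantified.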

[6] = qHTS assay to identify small molecule antagonists of the estrogen related receptor signaling pathway with the pleiotropic PPARgamma coactivator (PGC) from Tox21 10K library - cell viability counter screen (AID 1224840; active = well fitted cell-killing curve with a large enough effect in the repeat runs, not every such curve was filed as active; also: nearly all actives have a fitted effect of over 40% in size)
Outline: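 Readout: fluorescence intensity from CellTiter-Fluor after 30 min at 37 C/5% CO2. Preceded by 17.5 h treatment of PGC/ERR cells with DMSO-dissolved compounds, added 6 h post-seeding.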

[7] = biological target: Thyrotropin receptor (Homo sapiens) (UniProt P16473); test: qHTS assay to identify small molecule agonists of the thyroid stimulating hormone receptor (TSHR) signaling pathway (AID 1224843; calls by dose curve; also: nearly all actives have a fitted effect of over 45% in size)
Chain of Thyrotropin receptor (Homo sapiens) (P16473 whole entry, looked up): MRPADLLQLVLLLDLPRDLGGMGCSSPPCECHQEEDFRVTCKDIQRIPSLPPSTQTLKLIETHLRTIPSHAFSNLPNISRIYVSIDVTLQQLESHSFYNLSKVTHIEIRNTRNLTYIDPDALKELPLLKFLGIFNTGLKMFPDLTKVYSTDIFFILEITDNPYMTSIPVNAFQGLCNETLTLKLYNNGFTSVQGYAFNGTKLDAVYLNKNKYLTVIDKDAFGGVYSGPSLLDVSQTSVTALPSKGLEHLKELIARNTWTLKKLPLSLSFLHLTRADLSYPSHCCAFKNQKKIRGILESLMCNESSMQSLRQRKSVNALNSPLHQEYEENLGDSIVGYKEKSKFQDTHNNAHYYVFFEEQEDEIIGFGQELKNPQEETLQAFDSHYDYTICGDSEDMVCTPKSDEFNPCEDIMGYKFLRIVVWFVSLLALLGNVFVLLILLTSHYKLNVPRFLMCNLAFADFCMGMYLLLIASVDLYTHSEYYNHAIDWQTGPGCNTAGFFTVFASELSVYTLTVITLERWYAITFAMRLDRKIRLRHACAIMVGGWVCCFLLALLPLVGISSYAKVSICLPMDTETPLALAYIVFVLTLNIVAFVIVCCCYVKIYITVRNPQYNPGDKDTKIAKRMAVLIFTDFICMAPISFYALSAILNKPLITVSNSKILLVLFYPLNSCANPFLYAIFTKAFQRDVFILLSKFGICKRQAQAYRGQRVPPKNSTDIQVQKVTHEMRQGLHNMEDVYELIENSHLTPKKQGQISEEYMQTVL
Outline: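 HEK293/TSHR, 800 cells/well; cpd 30 min RT; add cAMP-d2 + anti-cAMP-cryptate, 1 h RT; fluorescence read on plate reader. 15-pt titration, n=3.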

[8] = qHTS assay to identify small molecule agonists of the hypoxia (HIF-1) signaling pathway - cell viability counter screen (AID 1224844; calls by dose curve; also: nearly all actives have a fitted effect of over 50% in size)
Outline: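 In this counter screen, HRE-bla ME-180 cell viability after 17 hrs of compound exposure at 37C was read by CellTiter-Glo luminescence, multiplexed with the beta-lactamase reporter measurement.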

[9] = qHTS assay to identify small molecule agonists of H2AX - cell viability counter screen (AID 1224847; calls by dose curve; also: top concentration of the series differs between compounds; nearly all actives have a fitted effect of over 30% in size)
Outline: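 Compounds tested at 15 concentrations were incubated 3 hr at 37C with wild-type CHO-K1 cells; cellular ATP-based luminescence (CellTiter-Glo) indicated viability.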

[10] = qHTS RealTime-Glo MT Cell Viability Assay in HepG2 cells - 24 hour (AID 1224867); also: nearly all actives have a fitted effect of over 50% in size
Outline: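 Compound treatment began 5 h after plating HepG2 cells (600/well) with NanoLuc luciferase and prosubstrate. Plates stayed at 37 C for 40 h; luminescence was captured at six time points, 0 h through 40 h.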

[11] = qHTS RealTime-Glo MT Cell Viability Assay in HEK293 cells - 32 hour (AID 1224868); also: top concentration of the series differs between compounds; nearly all actives have a fitted effect of over 50% in size
Outline: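 Quantitative high-throughput screen of the Tox21 10K library in HEK293: cells and RealTime-Glo reagents plated together, compound added at 5 h, luminescence monitored through 40 h at 37 C.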

[12] = A CellTox Green Cytotoxicity Assay to monitor cytotoxicity in HEK293 cells - 0 hour (AID 1224869); also: nearly all actives have a fitted effect of over 50% in size
Outline: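 Real-time, in one plate: 600 HEK293 cells/well with dead-cell DNA dye, pinned compound after 5 h, 37 C incubation over 40 h; viable cells give no appreciable fluorescence.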

[13] = qHTS RealTime-Glo MT Cell Viability Assay in HepG2 cells - 40 hour (AID 1224870); also: nearly all actives have a fitted effect of over 50% in size
Outline: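 HepG2 cells (600/well) mixed with RealTime-Glo MT reagent, settled 5 h at 37 C/5% CO2 before compound addition. Nonlytic NanoLuc luminescence from viable-cell prosubstrate reduction read repeatedly during 40 h treatment at 37 C.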

[14] = qHTS assay to identify small molecule agonists of H2AX (AID 1224845; active = well fitted activation curve with a large enough effect in the signal ratio in the repeat runs, not every such curve was filed as active; the % refers to the signal ratio)
Outline: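 Wild-type CHO-K1 cells, plated overnight, exposed 3hr at 37C to 15 concentrations (0.76% DMSO final). Lysed, then HTRF anti-pH2AX (S139) cryptate and anti-H2AX-d2 antibodies, 24 hr room temperature; 665/620 nm emission read.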

[15] = qHTS assay to identify small molecule agonists of the hypoxia (HIF-1) signaling pathway (AID 1224846; active = well fitted activation curve with a large enough effect in the signal ratio in the repeat runs, not every such curve was filed as active; the % refers to the signal ratio)
Outline: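 ME-180 HRE-bla reporter cells; compounds in DMSO, 17 h at 37C; read-out beta-lactamase via CCF4-AM FRET.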

[16] = qHTS assay to identify small molecule antagonists of the estrogen related receptor signaling pathway with the pleiotropic PPARgamma coactivator (PGC) from Tox21 10K library (AID 1224841; call rule not given here; also: potency is read from the fitted curve at half-maximal effect)
Outline: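 One-Glo luminescence, measured after half an hour at room temperature, quantified reporter output of PGC/ERR cells. These had been plated at 2,000 per well, incubated 6 h, dosed with compounds in DMSO, then kept 18 h at 37 C.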

[17] = qHTS assay to identify small molecule agonists of the estrogen related receptor signaling pathway with the pleiotropic PPARgamma coactivator (PGC) from Tox21 10K library (AID 1224842); also: nearly all actives have a fitted effect of over 15% in size
Outline: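 PGC/ERR reporter cell line, 2,000 cells per well, incubated 6 h at 37 C before 23 nL compound in DMSO was added. After 18 h at 37 C, One-Glo luminescence read following 30 min at room temperature.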

[18] = qHTS assay to identify small molecule antagonists of the estrogen related receptor (ERR) signaling pathway from Tox21 library (AID 1224848); also: nearly all actives have a fitted effect of over 50% in size; also: potency is read from the fitted curve at half-maximal effect
Outline: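 Compounds dissolved in DMSO are pin-transferred onto ERR reporter cells (2,000 per well) that have settled for 6 h at 37 C. Plates then incubate 18 h at 37 C before ONE-Glo luciferase reagent and a luminescence read 30 min later.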

[19] = qHTS assay to identify small molecule agonists of the estrogen related receptor (ERR) signaling pathway from Tox21 library (AID 1224849; calls by dose curve; also: nearly all actives have a fitted effect of over 15% in size); conditions: ERR reporter cell line, ONE-Glo luciferase, 18 h; at 92.4 µM (top of the series) unless noted
Outline: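 Luciferase activity in ERR pathway reporter cells served as the agonist readout; exposure lasted 18 h at 37 C, with ONE-Glo detection after 30 min at room temperature.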

[20] = biological target: Nuclear receptor subfamily 1 group I member 3 (Homo sapiens) (UniProt Q14994); test: qHTS assay to identify small molecule antagonists of the constitutive androstane receptor (CAR) signaling pathway (AID 1224838); also: nearly all actives have a fitted effect of over 40% in size; also: potency is read from the fitted curve at half-maximal effect
Outline: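 Inhibition of CITCO-driven (50 nM final) CYP2B6 reporter expression is measured in HepG2 cells stably carrying hCAR. Fifteen compound concentrations are applied for 24 h at 37 C, followed by luciferase luminescence.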
% is scaled to controls: 0 for no effect and ±100 for the full control effect.

Cc1nccn1CC1CCc2c(c3ccccc3n2C)C1=O (stereo not given)
inactive: Potency [1] | Potency [2] | outcome [3] | outcome [4] | Potency [5] | outcome [6] | outcome [7] | Potency [8] | Potency [9] | outcome [10] | Potency [11] | Potency [12] | Potency [13]

C=CCn1c(=O)n([C@@H]2O[C@H](CO)[C@@H](O)[C@H]2O)c2nc(N)[nH]c(=O)c21
inactive: Potency [1] | Potency [2] | outcome [3] | outcome [4] | outcome [6] | outcome [7] | Potency [8] | outcome [14] | outcome [15] | Potency [9] | outcome [10] | Potency [11] | Potency [12] | Potency [13]

NS(=O)(=O)c1cc2c(cc1Cl)NC(CSCc1ccccc1)=NS2(=O)=O
inactive: Potency [1] | Potency [2] | outcome [3] | outcome [4] | Potency [5] | outcome [6] | outcome [7] | Potency [8] | outcome [14] | outcome [10] | Potency [11] | Potency [12] | Potency [13]

CC1(C)OC(=O)Nc2ccc(Br)cc21
inactive: Potency [1] | Potency [2] | outcome [3] | outcome [4] | Potency [5] | outcome [6] | outcome [7] | Potency [8] | outcome [14] | outcome [15] | Potency [9] | Potency [11] | Potency [12]

CCN1CCCC(OC(=O)C(c2ccccc2)c2ccccc2)C1 (stereo not given)
inactive: Potency [1] | Potency [2] | outcome [3] | outcome [4] | Potency [5] | outcome [7] | Potency [8] | outcome [14] | Potency [9] | Potency [11] | Potency [12]

C=C[Si](OC)(OC)OC
inactive: Potency [1] | Potency [2] | outcome [3] | outcome [4] | Potency [5] | outcome [6] | outcome [14] | outcome [15] | Potency [11] | Potency [12]

CCCC(C)C(=O)O (stereo not given)
inactive: Potency [1] | Potency [2] | outcome [3] | outcome [4] | Potency [5] | outcome [6] | Potency [17] | outcome [7] | outcome [14] | activity change, positive = activation [19] -46.3% | outcome [10] | Potency [11] | Potency [12]
active: Potency [16] 52.3 µM | Potency [18] 52.3 µM

OCc1ccccn1
inactive: Potency [1] | Potency [2] | outcome [3] | outcome [4] | outcome [6] | Potency [16] | Potency [17] | outcome [7] | Potency [8] | outcome [15] | Potency [18] | activity change, positive = activation [19] 4.19% [at 42.5 µM] | outcome [10] | Potency [11] | Potency [12] | Potency [13]

Nc1cc(N)cc(C(=O)O)c1
inactive: Potency [1] | Potency [2] | outcome [3] | outcome [4] | outcome [6] | outcome [7] | Potency [8] | outcome [15] | Potency [9] | outcome [10] | Potency [11] | Potency [12] | Potency [13]

O=C1CC2(CCCC2)CC(=O)N1
inactive: Potency [1] | Potency [2] | outcome [3] | Potency [20] | Potency [5] | outcome [6] | outcome [7] | Potency [8] | outcome [14] | Potency [9] | outcome [10] | Potency [11] | Potency [12] | Potency [13]

CC(C)(C)CC(C)(C)N
inactive: Potency [1] | Potency [2] | outcome [3] | outcome [4] | outcome [7] | Potency [8] | outcome [14] | outcome [15] | Potency [9] | Potency [11] | Potency [12] | Potency [13]

C1C2OC2C2C1C1CC2C2OC12 (stereo not given)
inactive: Potency [1] | Potency [2] | outcome [3] | Potency [20] | Potency [5] | outcome [6] | Potency [8] | outcome [14] | outcome [15] | Potency [9] | outcome [10] | Potency [11] | Potency [12] | Potency [13]

CC(CCO)CCCC(C)(C)O (stereo not given)
active: Potency [20] 27.3 µM
inactive: Potency [1] | Potency [2] | outcome [3] | Potency [5] | outcome [6] | Potency [8] | outcome [14] | outcome [15] | Potency [9] | outcome [10] | Potency [11] | Potency [12] | Potency [13]

CC(C)=CCC/C(C)=C/C(=O)O
inactive: Potency [1] | Potency [2] | outcome [3] | outcome [4] | outcome [6] | outcome [14] | Potency [9] | outcome [10] | Potency [11] | Potency [12] | Potency [13]

CCc1cc(S(=O)(=O)O)c2cc(C(C)C)cccc1-2
inactive: Potency [1] | Potency [2] | outcome [3] | outcome [4] | outcome [6] | outcome [7] | Potency [8] | outcome [15] | Potency [9] | Potency [11] | Potency [12] | Potency [13]
